Results from publication PMC7862700, “An all-to-all approach to the identification of sequence-specific readers for epigenetic DNA modifications on cytosine”.

Experiments:
Experiment in all cases: DAPPL (digital affinity profiling via proximity ligation, sequencing); 10 mM Tris-HCl pH 7.5, 50 mM NaCl, 1 mM DTT, 4% glycerol, room temperature, 30 min; GST-TFs on glutathione beads, 16-mer random dsDNA library, 0.1% formaldehyde crosslink after washing; high values mean tight binding
Settings in all cases: protein: recombinant; tags: N-terminal GST; dsDNA, one strand shown
FLI1 = target: T1, FLI1 (Homo sapiens, UniProt Q01543 1-452)
T1 sequence: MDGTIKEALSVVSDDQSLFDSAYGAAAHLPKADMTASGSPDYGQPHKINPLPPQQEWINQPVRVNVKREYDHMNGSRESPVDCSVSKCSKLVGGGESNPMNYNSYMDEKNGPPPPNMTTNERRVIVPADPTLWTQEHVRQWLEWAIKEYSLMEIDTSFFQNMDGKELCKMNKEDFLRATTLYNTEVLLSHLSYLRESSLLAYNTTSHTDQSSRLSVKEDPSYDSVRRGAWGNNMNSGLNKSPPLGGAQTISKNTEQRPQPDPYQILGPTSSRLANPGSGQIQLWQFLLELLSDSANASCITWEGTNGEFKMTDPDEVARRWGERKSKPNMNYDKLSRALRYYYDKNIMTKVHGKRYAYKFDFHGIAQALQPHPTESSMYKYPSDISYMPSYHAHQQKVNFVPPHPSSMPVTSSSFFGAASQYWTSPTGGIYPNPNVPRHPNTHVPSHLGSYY
Procedure, shortened: (§1)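 Human transcription factors fused to GST were expressed in yeast, captured on glutathione beads, given DNA barcodes and pooled with a GST-only negative control. Pools were incubated with 200 nmole of a 16-mer random double-stranded DNA library in Tris/NaCl/DTT/glycerol buffer at room temperature for 30 min. They were then washed, crosslinked with 0.1% formaldehyde, proximity-ligated (BsaI/T4 ligase, 1 h, 37 °C), PCR-amplified and sequenced on an Illumina NextSeq500. Binding signal is each 6-mer's read frequency for a factor divided by its frequency for the GST control.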

ELK1 = target: T2, ELK1 (Homo sapiens, UniProt P19419 1-428)
T2 sequence: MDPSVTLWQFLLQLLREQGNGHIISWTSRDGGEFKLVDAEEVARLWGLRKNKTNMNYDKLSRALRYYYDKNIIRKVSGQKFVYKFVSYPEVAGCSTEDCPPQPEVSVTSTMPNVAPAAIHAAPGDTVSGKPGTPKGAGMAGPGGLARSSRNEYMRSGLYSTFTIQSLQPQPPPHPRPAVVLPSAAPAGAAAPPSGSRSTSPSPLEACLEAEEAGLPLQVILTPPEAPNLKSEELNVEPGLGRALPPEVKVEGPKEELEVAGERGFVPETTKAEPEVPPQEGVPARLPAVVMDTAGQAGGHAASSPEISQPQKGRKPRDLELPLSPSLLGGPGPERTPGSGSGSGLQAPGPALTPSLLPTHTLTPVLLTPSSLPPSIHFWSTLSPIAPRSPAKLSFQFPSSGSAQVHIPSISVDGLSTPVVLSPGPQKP
Procedure, shortened: as §1

GABPA = target: T3, GABPA (Homo sapiens, UniProt Q06546 1-454)
T3 sequence: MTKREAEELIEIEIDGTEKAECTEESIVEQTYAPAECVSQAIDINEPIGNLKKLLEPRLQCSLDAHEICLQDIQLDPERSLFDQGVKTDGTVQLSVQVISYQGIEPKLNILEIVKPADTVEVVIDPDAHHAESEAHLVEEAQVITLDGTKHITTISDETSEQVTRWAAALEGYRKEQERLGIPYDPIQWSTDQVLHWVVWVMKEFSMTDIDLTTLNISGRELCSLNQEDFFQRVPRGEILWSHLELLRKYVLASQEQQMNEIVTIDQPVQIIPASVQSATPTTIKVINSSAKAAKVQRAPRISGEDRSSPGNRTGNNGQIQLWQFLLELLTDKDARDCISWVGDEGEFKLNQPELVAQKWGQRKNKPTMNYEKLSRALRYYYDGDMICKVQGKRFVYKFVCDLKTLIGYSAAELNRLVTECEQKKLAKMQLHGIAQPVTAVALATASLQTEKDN
Procedure, shortened: as §1

ERG = target: T4, ERG (Homo sapiens, UniProt P11308 1-479)
T4 sequence: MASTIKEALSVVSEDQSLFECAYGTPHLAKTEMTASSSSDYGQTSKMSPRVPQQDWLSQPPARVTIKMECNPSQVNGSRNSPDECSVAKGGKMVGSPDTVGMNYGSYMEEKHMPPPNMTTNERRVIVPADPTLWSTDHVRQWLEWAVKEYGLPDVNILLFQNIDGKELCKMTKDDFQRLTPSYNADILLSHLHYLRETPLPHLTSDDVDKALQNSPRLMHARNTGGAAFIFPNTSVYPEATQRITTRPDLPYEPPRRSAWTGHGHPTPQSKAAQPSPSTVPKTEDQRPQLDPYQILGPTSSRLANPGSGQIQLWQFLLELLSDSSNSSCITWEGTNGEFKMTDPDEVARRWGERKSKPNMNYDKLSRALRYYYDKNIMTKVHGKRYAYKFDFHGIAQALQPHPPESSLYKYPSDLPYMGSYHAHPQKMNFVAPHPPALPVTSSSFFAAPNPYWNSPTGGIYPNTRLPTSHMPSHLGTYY
Procedure, shortened: as §1

ELF1 = ELF1 (Homo sapiens, UniProt P32519 1-619)
Procedure, shortened: as §1

EHF = target: T5, EHF (Homo sapiens, UniProt Q9NZC4 1-300)
T5 sequence: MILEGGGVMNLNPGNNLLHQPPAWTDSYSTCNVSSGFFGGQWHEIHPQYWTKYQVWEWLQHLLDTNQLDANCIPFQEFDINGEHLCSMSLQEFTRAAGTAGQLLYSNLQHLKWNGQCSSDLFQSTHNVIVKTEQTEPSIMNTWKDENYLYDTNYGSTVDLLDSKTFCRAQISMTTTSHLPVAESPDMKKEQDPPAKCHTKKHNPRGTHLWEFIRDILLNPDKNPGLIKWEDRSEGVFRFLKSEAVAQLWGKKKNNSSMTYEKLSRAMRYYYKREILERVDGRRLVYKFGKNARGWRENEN
Procedure, shortened: as §1

SPI1 = SPI1 (Homo sapiens, UniProt P17947 1-270)
Procedure, shortened: as §1

SPIB = SPIB (Homo sapiens, UniProt Q01892 1-262)
Procedure, shortened: as §1

ELK3 = target: T6, ELK3 (Homo sapiens, UniProt P41970 1-407)
T6 sequence: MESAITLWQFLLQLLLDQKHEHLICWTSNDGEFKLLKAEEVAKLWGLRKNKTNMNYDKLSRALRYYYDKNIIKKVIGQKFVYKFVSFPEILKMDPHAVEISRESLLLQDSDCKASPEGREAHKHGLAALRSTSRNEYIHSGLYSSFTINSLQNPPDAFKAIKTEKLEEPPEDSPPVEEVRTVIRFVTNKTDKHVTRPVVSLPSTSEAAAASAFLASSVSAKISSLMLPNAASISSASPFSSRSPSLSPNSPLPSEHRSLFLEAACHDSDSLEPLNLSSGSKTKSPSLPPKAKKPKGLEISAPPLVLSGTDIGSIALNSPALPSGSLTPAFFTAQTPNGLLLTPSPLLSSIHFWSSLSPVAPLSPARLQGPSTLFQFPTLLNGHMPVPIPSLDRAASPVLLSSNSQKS
Procedure, shortened: as §1

Sequence of SPIB (Q01892 whole entry): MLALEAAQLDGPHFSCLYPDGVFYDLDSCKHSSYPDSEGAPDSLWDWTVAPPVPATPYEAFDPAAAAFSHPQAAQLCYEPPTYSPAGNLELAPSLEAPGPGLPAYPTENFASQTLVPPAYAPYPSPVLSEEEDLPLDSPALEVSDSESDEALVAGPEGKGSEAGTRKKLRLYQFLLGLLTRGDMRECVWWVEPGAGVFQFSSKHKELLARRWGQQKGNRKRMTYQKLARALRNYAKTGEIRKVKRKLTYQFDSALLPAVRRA
Sequence of ELF1 (P32519 whole entry): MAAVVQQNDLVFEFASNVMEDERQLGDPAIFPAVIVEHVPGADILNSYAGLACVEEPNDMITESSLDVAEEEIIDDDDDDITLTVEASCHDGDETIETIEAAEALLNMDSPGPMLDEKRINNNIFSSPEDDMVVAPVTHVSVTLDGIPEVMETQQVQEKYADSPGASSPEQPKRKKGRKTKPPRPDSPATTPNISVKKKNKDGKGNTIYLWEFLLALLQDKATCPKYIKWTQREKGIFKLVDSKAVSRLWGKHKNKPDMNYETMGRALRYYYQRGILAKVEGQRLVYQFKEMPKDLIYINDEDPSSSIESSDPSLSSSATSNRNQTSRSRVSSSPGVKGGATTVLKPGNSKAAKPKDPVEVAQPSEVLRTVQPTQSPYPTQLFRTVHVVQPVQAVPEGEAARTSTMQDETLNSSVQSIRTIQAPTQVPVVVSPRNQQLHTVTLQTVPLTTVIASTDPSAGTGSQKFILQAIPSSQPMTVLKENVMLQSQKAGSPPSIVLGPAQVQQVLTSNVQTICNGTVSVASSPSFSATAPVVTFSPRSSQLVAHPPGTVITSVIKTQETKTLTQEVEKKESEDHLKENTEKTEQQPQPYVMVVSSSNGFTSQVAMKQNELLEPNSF

Sequence: TGCCCG
- binding signal (FLI1): 1.16 fold enrichment (6-mer frequency, TF over GST control)
- binding signal (ELK1): 1.16 fold enrichment (6-mer frequency, TF over GST control)
- binding signal (GABPA): 1.24 fold enrichment (6-mer frequency, TF over GST control)
- binding signal (ERG): 1.19 fold enrichment (6-mer frequency, TF over GST control)
- binding signal (ELF1): 1.2 fold enrichment (6-mer frequency, TF over GST control)
- binding signal (EHF): 1.27 fold enrichment (6-mer frequency, TF over GST control)
- binding signal (SPI1): 1.13 fold enrichment (6-mer frequency, TF over GST control)
- binding signal (SPIB): 1.14 fold enrichment (6-mer frequency, TF over GST control)
- binding signal (ELK3): 1.12 fold enrichment (6-mer frequency, TF over GST control)

Sequence: CACCCT
- binding signal (FLI1): 1.21 fold enrichment (6-mer frequency, TF over GST control)
- binding signal (ELK1): 1.26 fold enrichment (6-mer frequency, TF over GST control)
- binding signal (GABPA): 1.18 fold enrichment (6-mer frequency, TF over GST control)
- binding signal (ERG): 1.16 fold enrichment (6-mer frequency, TF over GST control)
- binding signal (ELF1): 1.16 fold enrichment (6-mer frequency, TF over GST control)
- binding signal (EHF): 1.02 fold enrichment (6-mer frequency, TF over GST control)
- binding signal (SPI1): 1.07 fold enrichment (6-mer frequency, TF over GST control)
- binding signal (SPIB): 1.16 fold enrichment (6-mer frequency, TF over GST control)
- binding signal (ELK3): 1.14 fold enrichment (6-mer frequency, TF over GST control)

Sequence: AACGGC
- binding signal (FLI1): 1.08 fold enrichment (6-mer frequency, TF over GST control)
- binding signal (ELK1): 1.13 fold enrichment (6-mer frequency, TF over GST control)
- binding signal (GABPA): 1.25 fold enrichment (6-mer frequency, TF over GST control)
- binding signal (ERG): 1.18 fold enrichment (6-mer frequency, TF over GST control)
- binding signal (ELF1): 1.16 fold enrichment (6-mer frequency, TF over GST control)
- binding signal (EHF): 1.25 fold enrichment (6-mer frequency, TF over GST control)
- binding signal (SPI1): 1.2 fold enrichment (6-mer frequency, TF over GST control)
- binding signal (SPIB): 1.24 fold enrichment (6-mer frequency, TF over GST control)
- binding signal (ELK3): 1.06 fold enrichment (6-mer frequency, TF over GST control)

Sequence: GCACTC
- binding signal (FLI1): 1.29 fold enrichment (6-mer frequency, TF over GST control)
- binding signal (ELK1): 1.5 fold enrichment (6-mer frequency, TF over GST control)
- binding signal (GABPA): 1.32 fold enrichment (6-mer frequency, TF over GST control)
- binding signal (ERG): 1.31 fold enrichment (6-mer frequency, TF over GST control)
- binding signal (ELF1): 1.33 fold enrichment (6-mer frequency, TF over GST control)
- binding signal (EHF): 1.37 fold enrichment (6-mer frequency, TF over GST control)
- binding signal (SPI1): 1.35 fold enrichment (6-mer frequency, TF over GST control)
- binding signal (SPIB): 1.35 fold enrichment (6-mer frequency, TF over GST control)
- binding signal (ELK3): 1.28 fold enrichment (6-mer frequency, TF over GST control)

Sequence: CCTGCC
- binding signal (FLI1): 1.17 fold enrichment (6-mer frequency, TF over GST control)
- binding signal (ELK1): 1.34 fold enrichment (6-mer frequency, TF over GST control)
- binding signal (GABPA): 1.25 fold enrichment (6-mer frequency, TF over GST control)
- binding signal (ERG): 1.3 fold enrichment (6-mer frequency, TF over GST control)
- binding signal (ELF1): 1.31 fold enrichment (6-mer frequency, TF over GST control)
- binding signal (EHF): 1.39 fold enrichment (6-mer frequency, TF over GST control)
- binding signal (SPI1): 1.28 fold enrichment (6-mer frequency, TF over GST control)
- binding signal (SPIB): 1.43 fold enrichment (6-mer frequency, TF over GST control)
- binding signal (ELK3): 1.13 fold enrichment (6-mer frequency, TF over GST control)

Sequence: CGTTCC
- binding signal (FLI1): 1.43 fold enrichment (6-mer frequency, TF over GST control)
- binding signal (ELK1): 1.35 fold enrichment (6-mer frequency, TF over GST control)
- binding signal (GABPA): 1.29 fold enrichment (6-mer frequency, TF over GST control)
- binding signal (ERG): 1.45 fold enrichment (6-mer frequency, TF over GST control)
- binding signal (ELF1): 1.44 fold enrichment (6-mer frequency, TF over GST control)
- binding signal (EHF): 1.42 fold enrichment (6-mer frequency, TF over GST control)
- binding signal (SPI1): 1.44 fold enrichment (6-mer frequency, TF over GST control)
- binding signal (SPIB): 1.54 fold enrichment (6-mer frequency, TF over GST control)
- binding signal (ELK3): 1.46 fold enrichment (6-mer frequency, TF over GST control)

Sequence: ACATTG
- binding signal (FLI1): 1.24 fold enrichment (6-mer frequency, TF over GST control)
- binding signal (ELK1): 1.11 fold enrichment (6-mer frequency, TF over GST control)
- binding signal (GABPA): 1.17 fold enrichment (6-mer frequency, TF over GST control)
- binding signal (ERG): 1.07 fold enrichment (6-mer frequency, TF over GST control)
- binding signal (ELF1): 1.13 fold enrichment (6-mer frequency, TF over GST control)
- binding signal (EHF): 1.17 fold enrichment (6-mer frequency, TF over GST control)
- binding signal (SPI1): 1.04 fold enrichment (6-mer frequency, TF over GST control)
- binding signal (SPIB): 1.16 fold enrichment (6-mer frequency, TF over GST control)
- binding signal (ELK3): 1.11 fold enrichment (6-mer frequency, TF over GST control)

Sequence: CTCCGC
- binding signal (FLI1): 1.51 fold enrichment (6-mer frequency, TF over GST control)
- binding signal (ELK1): 1.63 fold enrichment (6-mer frequency, TF over GST control)
- binding signal (GABPA): 1.58 fold enrichment (6-mer frequency, TF over GST control)
- binding signal (ERG): 1.38 fold enrichment (6-mer frequency, TF over GST control)
- binding signal (ELF1): 1.56 fold enrichment (6-mer frequency, TF over GST control)
- binding signal (EHF): 1.37 fold enrichment (6-mer frequency, TF over GST control)
- binding signal (SPI1): 1.56 fold enrichment (6-mer frequency, TF over GST control)
- binding signal (SPIB): 1.37 fold enrichment (6-mer frequency, TF over GST control)
- binding signal (ELK3): 1.5 fold enrichment (6-mer frequency, TF over GST control)
